Source: PubChem BioAssay AID1508602 (The Scripps Research Institute Molecular Screening Center, 2020)
The whole screen tested about 650,000 compounds, of which about 6,800 (1%) were called active. Rule as the data show it: active = activation above about 4.9%; inactive = the rest. Many of the other results were omitted from the sample, so actives are more common in it than they were.

Molecular target: G-protein coupled receptor 151 (Homo sapiens) (UniProt Q8TDV0)
Assay: activates the human receptor GPR151, primary screen, cell-based, PathHunter beta-arrestin, luminescence (AID 1508602);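 also: 0% = median of compound wells and 100% = cells with positive control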
Conditions: PathHunter beta-arrestin GPR151 cells, at 11.2 µM, stronger effect = higher value

Chain of G-protein coupled receptor 151 (Homo sapiens) (Q8TDV0 whole entry, looked up): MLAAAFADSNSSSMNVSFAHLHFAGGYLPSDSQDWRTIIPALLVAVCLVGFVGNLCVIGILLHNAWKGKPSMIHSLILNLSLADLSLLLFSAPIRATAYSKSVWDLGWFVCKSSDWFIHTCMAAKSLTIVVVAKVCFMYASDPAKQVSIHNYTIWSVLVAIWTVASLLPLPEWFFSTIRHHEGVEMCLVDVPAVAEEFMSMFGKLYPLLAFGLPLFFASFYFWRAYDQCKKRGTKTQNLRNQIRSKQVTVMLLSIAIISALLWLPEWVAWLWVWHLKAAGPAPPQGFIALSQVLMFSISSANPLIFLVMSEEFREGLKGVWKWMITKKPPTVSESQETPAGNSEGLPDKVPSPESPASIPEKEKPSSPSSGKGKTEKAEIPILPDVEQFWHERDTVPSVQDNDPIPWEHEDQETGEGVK

| Compound | activation |
| --- | --- |
| Cc1ccc(Cc2nc[nH]c2C)cc1 | 0.705% (inactive) |
| CCOC(=O)C1=C(N)OC2=C(C(=O)CCC2)C12C(=O)Nc1ccc(Br)cc12 (stereo not given) | 9.15% (active) |
| CC[n+]1c(/C=C/C=C2\N(C)c3ccccc3C2(C)C)n(-c2ccccc2)c2ccc(Cl)cc21 | 5.9% (active) |
| COc1ccccc1N1CCN(C(CNC(=O)Oc2ccccc2)c2cccnc2)CC1 (stereo not given) | 9.52% (active) |
| CCOC(=O)C1=C(N)Oc2n[nH]c(C)c2C12C(=O)Nc1ccc(Br)cc12 (stereo not given) | 0.383% (inactive) |
| C=CCN1C(=O)NC(=O)/C(=C/c2ccc(O)c(OC)c2)C1=O | -0.157% (inactive) |
| CCOC(=O)C1=C(C)OC(N)=C(C(=O)OC)C12C(=O)Nc1ccc(Br)cc12 (stereo not given) | -0.299% (inactive) |
| O=C(Cc1cccs1)N1CCN(Cc2nnnn2-c2ccc(F)cc2)CC1 | 1.07% (inactive) |
| COc1ccccc1N1C(=O)NC(=O)/C(=C\c2ccc(Cl)cc2Cl)C1=O | 0.657% (inactive) |
| O=C(O)C1C2CC3CC(C2)CC1(n1ncc(NC2CCCC2)c(Cl)c1=O)C3 (stereo not given) | 1.35% (inactive) |
| COc1cc(Br)cc(CN2CC3CC(C2)c2cccc(=O)n2C3)c1O (stereo not given) | -0.476% (inactive) |
| Cc1cc(Cl)ccc1C(=O)C1CCCN(Cc2ncc[nH]2)C1 (stereo not given) | -0.596% (inactive) |
| C=CCOC(=O)C1=C(C)OC(N)=C(C(=O)OCC)C12C(=O)N(CC=C)c1ccccc12 (stereo not given) | -0.446% (inactive) |
| O=c1cccc2n1CC1CC2CN(Cc2ccc(F)cc2)C1 (stereo not given) | 1.89% (inactive) |
| CC(C)c1ccc(NC(=O)c2cc3cccnc3n(Cc3ccc(F)cc3)c2=O)cc1 | 1.47% (inactive) |
| COc1ccc(CCNCc2ccc(O)cc2)cc1 | 1.2% (inactive) |
| COc1ccccc1N1CCN(Cc2cccc(O)c2)CC1 | 0.277% (inactive) |
| COc1cc(NC(=O)CCc2nc(C3=CCN(C)CC3)no2)cc(OC)c1OC | -0.399% (inactive) |
| O=C(NCC(c1cccnc1)N1CCN(c2ccccc2)CC1)Oc1ccccc1 (stereo not given) | 0.68% (inactive) |
| COc1cc(/C=C2\C(=O)NC(=O)N(c3ccccc3)C2=O)ccc1O | 8.77% (active) |
